{
  "source": "PubChem BioAssay AID602393",
  "about": "(Broad Institute, 2012)",
  "note": "Among all 350,000 compounds or so, about 7,000 (2%) were called active. Rule as the data show it: active = activation above about 40%; inconclusive = no clear call, values can overlap the other calls; inactive = below that. Shown is part of a subset that was picked to be rich in actives.",
  "data": [
    {"assay": "raisers of Bmi1 knock-in reporter signal – mouse ES cells, Bmi1 luciferase knock-in, single point, esBAF inhibitor project, primary screen (AID 602393);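 also: 0% = median of the plate's neutral control wells and 100% = double that signal; a rise in the Bmi1 reporter signal indicates esBAF inhibition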", "conditions": "24 h, at 12.5 µM, active compounds read high, 100% = twice the neutral-well signal", "values": [
      {"smiles": "CCCC(=O)N1c2ccc(-c3csc(N)n3)cc2CC1C", "note": "(stereo unspecified)", "reporter increase": "41.3% (active)"},
      {"smiles": "O=C(c1cccc([N+](=O)[O-])c1)N1CCN(C(=O)c2ccco2)CC1", "reporter increase": "-1.81% (inactive)"},
      {"smiles": "O=S(=O)(Nc1ccc2nc(N3CCOCC3)sc2c1)c1ccccc1", "reporter increase": "73% (active)"},
      {"smiles": "CC(C)NC(=O)N[C@H]1C=C[C@H](CC(=O)NCCN2CCCC2)O[C@@H]1CO", "reporter increase": "-2.39% (inactive)"},
      {"smiles": "C[C@@H]1CN([C@@H](C)CO)C(=O)c2cc(-c3ccc(C#N)cc3)cnc2O[C@H]1CN(C)C(=O)CN(C)C", "reporter increase": "0.919% (inactive)"},
      {"smiles": "C[C@@H]1CN([C@@H](C)CO)C(=O)c2cc(NS(=O)(=O)c3cn(C)cn3)ccc2O[C@@H](C)CCCCO[C@H]1CN(C)S(=O)(=O)c1cccs1", "reporter increase": "-0.192% (inactive)"},
      {"smiles": "Cc1cc(NC(=O)c2cc3ccccc3o2)no1", "reporter increase": "20.5% (inactive)"},
      {"smiles": "CC(C)(C)OC(=O)N1CCC(C(=O)Nc2cccc(C(=O)NCCc3ccccc3)c2)CC1", "reporter increase": "24.1% (inactive)"},
      {"smiles": "C(=N\\Nc1ccc2ccccc2n1)/c1ccc2c(c1)OCO2", "reporter increase": "-72.8% (inactive)"},
      {"smiles": "O=C(C[C@H]1CC[C@H](NC(=O)c2ccc3c(c2)OCO3)[C@H](CO)O1)NCc1ccc(Oc2ccccc2)cc1", "reporter increase": "-8.21% (inactive)"},
      {"smiles": "O=C(C[C@@H]1C[C@H]2c3cc(NC(=O)NC4CCCC4)ccc3O[C@H]2[C@H](CO)O1)NCc1cc(F)ccc1F", "reporter increase": "5.15% (inactive)"},
      {"smiles": "COc1ccc(N=C(C)c2sc3ccccc3c2O)cc1", "reporter increase": "50.4% (active)"},
      {"smiles": "CN1CCN(C(=O)C[C@@H]2CC[C@@H]3[C@H](COC[C@H](O)CN3CC3CCOCC3)O2)CC1", "reporter increase": "3.66% (inactive)"},
      {"smiles": "COc1cc(C(=O)NCC2(c3ccccc3)CCCC2)ccc1OC(C)C", "reporter increase": "-10.2% (inactive)"},
      {"smiles": "O=C(COC(=O)Cc1ccc(Cl)cc1Cl)NCc1ccco1", "reporter increase": "-12.6% (inactive)"},
      {"smiles": "COCC#Cc1cnc2c(c1)C(=O)N([C@H](C)CO)C[C@@H](C)[C@@H](CN(C)C(=O)Nc1cccc(F)c1)O2", "reporter increase": "-0.578% (inactive)"},
      {"smiles": "Cc1ccn(CCC(=O)N2c3ccccc3CC2C)n1", "note": "(stereo unspecified)", "reporter increase": "0.95% (inactive)"},
      {"smiles": "CCc1ccc(/C=C2\\SC(N3CCOCC3)=NC2=O)cc1", "reporter increase": "6.21% (inactive)"},
      {"smiles": "CCc1c(C)sc(NC(=O)c2ccc(Br)o2)c1C(=O)OC", "reporter increase": "0.318% (inactive)"},
      {"smiles": "COc1ccc(C(=O)CCc2ccccc2O)c(OC)c1", "reporter increase": "92.4% (active)"},
      {"smiles": "Cc1cc(-n2nc(C)cc2C)n2ncc(-c3ccccc3)c2n1", "reporter increase": "28.6% (inactive)"},
      {"smiles": "COc1ccc(CNC(=O)C[C@H]2C[C@H]3c4cc(NS(C)(=O)=O)ccc4O[C@H]3[C@@H](CO)O2)cc1", "reporter increase": "-3.21% (inactive)"},
      {"smiles": "O=C(CC1CC1)N1CC[C@@H]2[C@@H](CO)Nc3ccc(-c4ccccc4)cc3[C@@H]21", "reporter increase": "-5.1% (inactive)"},
      {"smiles": "CCOC(=O)Cc1csc(NC(NC(=O)OCC)(C(F)(F)F)C(F)(F)F)n1", "reporter increase": "-0.744% (inactive)"},
      {"smiles": "Cc1cccc(N2O[C@H]3C=CC2CCCC3)n1", "reporter increase": "56.9% (active)"},
      {"smiles": "COCCCN1C(=O)c2ccc(C(=O)OCC(=O)NCc3ccccc3OC)cc2C1=O", "reporter increase": "-0.788% (inactive)"},
      {"smiles": "Cc1nc2ccccc2c(=O)n1NC(=O)c1ccc(Cl)c([N+](=O)[O-])c1", "reporter increase": "3.65% (inactive)"},
      {"smiles": "C[C@@H]1CCCCO[C@@H](CN(C)C(=O)Cc2ccccc2)[C@H](C)CN([C@@H](C)CO)C(=O)c2cc(NC(=O)Nc3ccc(F)cc3)ccc2O1", "reporter increase": "1.88% (inactive)"},
      {"smiles": "COCC(=O)Nc1ccc2c(c1)C(=O)N(C)C[C@H](OC)[C@@H](C)CN(C(=O)c1cnccn1)[C@H](C)CO2", "reporter increase": "-3.88% (inactive)"},
      {"smiles": "O=C(c1cccc(F)c1)N1CC[C@@H]2[C@@H](CO)Nc3ccc(C#Cc4cccc(F)c4)cc3[C@@H]21", "reporter increase": "2.36% (inactive)"},
      {"smiles": "O=C(Nc1ccc(N2CCOCC2)cc1)c1ccc(-c2ccccc2[N+](=O)[O-])o1", "reporter increase": "22.9% (active)"},
      {"smiles": "O=C1c2ccccc2C(=O)N1CCOc1ccc(F)cc1", "reporter increase": "60.3% (active)"},
      {"smiles": "CCCNC(=O)N1[C@H](CO)[C@H]2c3ccccc3N(C(=O)Nc3cccc(Cl)c3)C[C@H]21", "reporter increase": "-0.3% (inactive)"},
      {"smiles": "Cc1cccc(N(CC(=O)N2CCOCC2)S(C)(=O)=O)c1", "reporter increase": "0.817% (inactive)"},
      {"smiles": "CN(C)CC(=O)Nc1ccc2c(c1)[C@H]1C[C@H](CC(=O)NCc3ccc4c(c3)OCO4)O[C@@H](CO)[C@H]1O2", "reporter increase": "2.82% (inactive)"},
      {"smiles": "CC1CCN(C2=NC(=O)/C(=C/c3ccc(O)cc3)S2)CC1", "reporter increase": "24.8% (inactive)"},
      {"smiles": "O=C(Cc1ccccn1)N[C@H]1CC[C@H](CCNS(=O)(=O)c2cccc(F)c2)O[C@@H]1CO", "reporter increase": "0.895% (inactive)"},
      {"smiles": "O=C(CN1CCCSc2ccccc21)N1CCN(S(=O)(=O)c2ccccc2)CC1", "reporter increase": "3.15% (inactive)"},
      {"smiles": "CC(C)NC(=O)N(C)C[C@H]1Oc2ncc(C#CC3(O)CCCC3)cc2C(=O)N([C@H](C)CO)C[C@@H]1C", "reporter increase": "0.475% (inactive)"},
      {"smiles": "Cn1c(SCc2c(F)cccc2Cl)nnc1-c1cnccn1", "reporter increase": "59% (active)"},
      {"smiles": "Cc1nc2cc(NCc3cccs3)ccc2n1C", "reporter increase": "35% (inactive)"},
      {"smiles": "C[C@H](CO)N1C[C@H](C)[C@H](CN(C)S(C)(=O)=O)Oc2c(NC(=O)Nc3cccc4ccccc34)cccc2C1=O", "reporter increase": "-0.771% (inactive)"},
      {"smiles": "CCCNC(=O)C[C@@H]1C[C@@H]2c3cc(N(C)C)ccc3O[C@@H]2[C@H](CO)O1", "reporter increase": "1.01% (inactive)"},
      {"smiles": "CCn1c(Cc2ccccc2)nnc1SCc1nc2ccccc2c(=O)[nH]1", "reporter increase": "-5.17% (inactive)"},
      {"smiles": "COc1cccc(/C=N\\Nc2nncc(-c3ccccc3)n2)c1", "reporter increase": "4.67% (inactive)"},
      {"smiles": "COc1cccc(S(=O)(=O)Nc2ccc3c(c2)[C@@H]2C[C@@H](CC(=O)NC4CCCCC4)O[C@H](CO)[C@@H]2O3)c1", "reporter increase": "9.31% (inactive)"},
      {"smiles": "COCCNC(=O)C[C@H]1CC[C@H](NS(=O)(=O)c2ccc(C)cc2)[C@@H](CO)O1", "reporter increase": "-2.1% (inactive)"},
      {"smiles": "N#CC(=C1CCCC1)c1nc(-c2ccc(Cl)cc2)cs1", "reporter increase": "58.5% (active)"},
      {"smiles": "Cc1noc(C)c1NC(=O)N(C)C[C@@H]1OCCCC[C@H](C)Oc2ccc(NC(=O)CCC(F)(F)F)cc2C(=O)N([C@@H](C)CO)C[C@@H]1C", "reporter increase": "-15% (inactive)"},
      {"smiles": "COc1ccc(Cc2nnc(NC(=O)c3ccc(OC)cc3OC)s2)cc1", "reporter increase": "60.8% (active)"},
      {"smiles": "C=C(C)CSc1nnc(-c2ccc(C)cc2)n1N", "reporter increase": "57.8% (active)"},
      {"smiles": "C[C@@H]1CCCCO[C@@H](CN(C)S(=O)(=O)c2cn(C)cn2)[C@@H](C)CN([C@H](C)CO)C(=O)c2cc(NC(=O)c3ccncc3)ccc2O1", "reporter increase": "2.55% (inactive)"},
      {"smiles": "CCOc1ccc2[nH]c(=S)sc2c1", "reporter increase": "27.8% (inactive)"},
      {"smiles": "Cc1ccc(-c2ccc3c(c2)O[C@H](CN(C)C(=O)Nc2ccccc2)[C@@H](C)CN([C@@H](C)CO)S3(=O)=O)cc1", "reporter increase": "-1.56% (inactive)"},
      {"smiles": "O=C(Cn1nnc(-c2ccccc2)n1)NC(=O)NC1CCCC1", "reporter increase": "-2.48% (inactive)"},
      {"smiles": "COc1ccc(Cc2nc3ccc(C(=O)NCC4CCOCC4)cc3o2)cc1OC", "reporter increase": "21% (inactive)"},
      {"smiles": "O=C(/C(=C/c1cccc(Cl)c1)c1nc2ccccc2[nH]1)c1ccccc1", "reporter increase": "98.1% (active)"},
      {"smiles": "CCC(=O)N(C)C[C@@H]1Oc2cc(C#CC(C)(C)O)ccc2S(=O)(=O)N([C@@H](C)CO)C[C@@H]1C", "reporter increase": "1.13% (inactive)"},
      {"smiles": "C[C@H](CO)N1C[C@H](C)[C@@H](CN(C)C(=O)C2CCC2)Oc2cc(C3=CCCCC3)ccc2S1(=O)=O", "reporter increase": "0.47% (inactive)"},
      {"smiles": "Cc1c(C(=O)N2CCCc3ccccc32)sc2nc(-c3ccccc3)cn12", "reporter increase": "69.3% (active)"},
      {"smiles": "C=CCN1C(=O)C(Cc2cccc(Cl)c2)S/C1=N/N=C/c1ccco1", "note": "(stereo unspecified)", "reporter increase": "-2.3% (inactive)"},
      {"smiles": "CCC(CC)c1nnc(NC(=O)C2CCN(C(=O)c3ccco3)CC2)s1", "reporter increase": "3.96% (inactive)"},
      {"smiles": "CCCNC(=O)C[C@H]1CC[C@H]2[C@H](COc3ccc(NC(=O)CC)cc3C(=O)N2C)O1", "reporter increase": "2.93% (inactive)"},
      {"smiles": "CCC(=O)N(C)C[C@H]1Oc2cc(C#CC3CC3)ccc2S(=O)(=O)N([C@@H](C)CO)C[C@@H]1C", "reporter increase": "-1.51% (inactive)"},
      {"smiles": "CCC(=O)Nc1ccc2c(c1)C(=O)N(C)C[C@H](OC)[C@H](C)CN(C(=O)C1CCC1)[C@@H](C)CO2", "reporter increase": "-5.69% (inactive)"},
      {"smiles": "C[C@@H]1CN([C@H](C)CO)C(=O)c2cc(-c3ccccc3F)cnc2O[C@H]1CN(C)C(=O)NC1CCCCC1", "reporter increase": "-2.88% (inactive)"},
      {"smiles": "O=C(NCC[C@H]1CC[C@H](NC(=O)C2CC2)[C@@H](CO)O1)c1cc(Cl)cc(Cl)c1", "reporter increase": "1.12% (inactive)"},
      {"smiles": "O=C(/C=C/c1ccco1)Nc1ccc(Oc2ccccc2)cc1", "reporter increase": "78% (active)"},
      {"smiles": "O=C(Nc1nnc(-c2ccc(Cl)cc2)o1)c1ccccc1Br", "reporter increase": "17.7% (inactive)"},
      {"smiles": "CN1C(=O)c2cc(NC(=O)C3CCCCC3)ccc2OC[C@H]2O[C@@H](CC(=O)NC3CCCC3)CC[C@@H]21", "reporter increase": "0.376% (inactive)"},
      {"smiles": "Cc1ccn2c(=O)nc(SCC(=O)NCc3ccc(F)cc3)nc2c1", "reporter increase": "-3.54% (inactive)"},
      {"smiles": "O=C(Nc1ccc(F)cc1)N[C@H]1C=C[C@@H](CC(=O)N2CCOCC2)O[C@H]1CO", "reporter increase": "-15.4% (inactive)"},
      {"smiles": "CCOC(=O)C1(Cc2cccc(OC)c2)CCCN(C(=O)CCSC)C1", "note": "(stereo unspecified)", "reporter increase": "51.6% (active)"},
      {"smiles": "Cc1ccc(-c2noc(CC(c3ccccc3)c3ccccc3)n2)cc1", "reporter increase": "0.61% (inactive)"},
      {"smiles": "CCC(=O)Nc1ccc2c(c1)OC[C@@H](C)N(CC1CC1)C[C@H](C)[C@H](OC)CN(C)C2=O", "reporter increase": "2.9% (inactive)"},
      {"smiles": "C[C@H](CO)N1C[C@H](C)[C@@H](CN(C)C(=O)Nc2ccc3c(c2)OCO3)OCCCC[C@H](C)Oc2ccc(NC(=O)Nc3ccc4c(c3)OCO4)cc2C1=O", "reporter increase": "45% (active)"},
      {"smiles": "C[C@@H]1CN([C@H](C)CO)C(=O)c2cc(Br)cnc2O[C@@H]1CN(C)C(=O)C1CC1", "reporter increase": "-3.93% (inactive)"},
      {"smiles": "COc1ccccc1N1CCN(/N=C/c2ccc(O)cc2O)CC1", "reporter increase": "60.9% (active)"},
      {"smiles": "CCOc1ccc2c(c1)C(c1ccc(C)cc1)=NNC(c1ccc(C)cc1)=N2", "reporter increase": "67.3% (active)"},
      {"smiles": "C[C@@H]1CN([C@@H](C)CO)C(=O)c2cc(NC(=O)Nc3ccc4c(c3)OCO4)ccc2O[C@@H](C)CCCCO[C@H]1CN(C)C(=O)Nc1ccc(C(F)(F)F)cc1", "reporter increase": "0.715% (inactive)"},
      {"smiles": "C[C@@H]1CN([C@@H](C)CO)C(=O)CCCn2cc(nn2)CO[C@@H]1CN(C)C(=O)c1ccncc1", "reporter increase": "-3.8% (inactive)"}
    ]}
  ]
}
